The source of these data is PubChem BioAssay.

Unmarked numbers belong to inactive results. For part of these data: Entries with a potency or affinity are not part of this list. Activity calls are given as the source filed them. Unless noted, the rule behind the calls is not given here.

Assay [1] in a line: antimalarial activity against Dd2 strain (AID 2302;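 active = growth inhibition above 50% at the single 2 µM test dose, taken to imply half-maximal potency below 2 µM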;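 note: 0% = DMSO untreated growth and 100% = chloroquine plus artemisinin killed control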). Particulars: P. falciparum Dd2 in RBCs, LDH growth readout, 72 h; at 2 µM; stronger effect = higher value.
Assay [2] is described as follows: HepG2 cytotoxicity, primary screen, cytotoxicity control for P. falciparum antimalarial project, cell-based, ATP luminescence (AID 2303;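 active = inhibition above 50%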;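 note: 0% = DMSO wells and 100% = digitonin-killed cells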). Particulars: HepG2 viability, 24-48 h, at 10 µM, stronger effect = higher value.
Assay [3] concerns the target L-lactate dehydrogenase (Plasmodium falciparum (isolate CDC / Honduras)) (UniProt Q27743). Briefly: PfLDH activity inhibition – cell lysate, 3D7 strain, counter-screen for P. falciparum growth inhibition project (AID 2304).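 Note: 0% = vehicle and 100% = reference inhibitor.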 Particulars: P. falciparum 3D7 crude extract, LDH APAD/NBT absorbance; at 2 µM; stronger effect = higher value.
Assay [4] is described as follows: inhibition of 3D7 malaria parasite growth – strain 3D7 (AID 2306).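 Note: 0% = DMSO wells and 100% = chloroquine plus artemisinin control wells.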 The conditions noted are these: P. falciparum 3D7 erythrocytic growth, LDH absorbance, 72 h; at 2 µM; stronger effect = higher value.
Assay [5] deals with Calcium-dependent protein kinase 1 (Plasmodium falciparum (isolate 3D7)) (UniProt P62344). The assay can be described thus: PfCDPK1 kinase inhibitors, biochemical, TCAMS library (AID 1159585; cut-off not given, nearly all actives have IC50 up to about 0.98 µM;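 note: inhibitors leave more ATP so luminescence rises with inhibition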). The conditions noted are these: recombinant PfCDPK1, Kinase-Glo ATP depletion luminescence. In general terms: In Kinase-Glo more light means more ATP remaining.
Assay [6] deals with Plasmodium falciparum protein kinase 6 (PK6, PF3D7_1337100) (UniProt Q8IDW1). Briefly: PfPK6 kinase inhibitors, biochemical, TCAMS library (AID 1159586). Particulars: recombinant PfPK6, Kinase-Glo ATP depletion luminescence.
For assay [7], the target named is Protein kinase 7 (PK7), Plasmodium falciparum 3D7 (PF3D7_0213400) (UniProt Q7YTF7). Briefly: inhibition of Plasmodium PK7 catalytic activity – biochemical, TCAMS antimalarial set, Kinase-Glo luminescence (AID 1159587). The conditions noted are these: recombinant PfPK7, Kinase-Glo ATP depletion luminescence.
In assay [8] the target is Calcium-dependent protein kinase 4 (Plasmodium falciparum (isolate 3D7)) (UniProt Q8IBS5). Briefly: PfCDPK4 kinase inhibitors, biochemical, TCAMS library (AID 1159588; cut-off not given, nearly all actives have IC50 up to about 0.91 µM). Particulars: recombinant PfCDPK4, Kinase-Glo ATP depletion luminescence.
Calcium-dependent protein kinase 4 (Plasmodium falciparum (isolate 3D7)), sequence (Q8IBS5 whole entry, looked up): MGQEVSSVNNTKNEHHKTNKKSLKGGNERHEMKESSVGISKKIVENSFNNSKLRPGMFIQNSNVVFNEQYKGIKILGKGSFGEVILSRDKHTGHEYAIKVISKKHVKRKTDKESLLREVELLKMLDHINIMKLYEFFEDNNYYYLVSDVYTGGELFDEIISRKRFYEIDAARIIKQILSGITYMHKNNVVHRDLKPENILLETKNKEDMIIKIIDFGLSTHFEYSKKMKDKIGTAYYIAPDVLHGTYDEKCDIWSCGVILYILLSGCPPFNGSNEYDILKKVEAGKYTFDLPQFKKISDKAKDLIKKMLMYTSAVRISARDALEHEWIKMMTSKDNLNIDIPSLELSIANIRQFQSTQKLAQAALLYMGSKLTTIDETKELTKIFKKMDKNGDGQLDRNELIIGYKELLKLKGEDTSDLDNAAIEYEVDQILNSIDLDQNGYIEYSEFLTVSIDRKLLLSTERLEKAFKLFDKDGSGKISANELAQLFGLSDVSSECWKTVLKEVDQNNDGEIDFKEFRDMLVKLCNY

Protein kinase 7 (PK7), Plasmodium falciparum 3D7 (PF3D7_0213400), sequence (Q7YTF7 1-343): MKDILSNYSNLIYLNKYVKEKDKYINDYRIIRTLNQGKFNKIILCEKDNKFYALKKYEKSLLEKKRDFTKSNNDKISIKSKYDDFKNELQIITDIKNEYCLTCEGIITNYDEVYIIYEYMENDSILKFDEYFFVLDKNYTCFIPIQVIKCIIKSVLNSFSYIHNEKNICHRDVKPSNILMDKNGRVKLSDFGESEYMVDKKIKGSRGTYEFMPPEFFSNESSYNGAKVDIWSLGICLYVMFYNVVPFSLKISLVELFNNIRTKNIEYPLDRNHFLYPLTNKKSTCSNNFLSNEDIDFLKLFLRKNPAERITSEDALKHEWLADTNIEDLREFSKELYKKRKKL
Calcium-dependent protein kinase 1 (Plasmodium falciparum (isolate 3D7)), sequence (P62344 whole entry, looked up): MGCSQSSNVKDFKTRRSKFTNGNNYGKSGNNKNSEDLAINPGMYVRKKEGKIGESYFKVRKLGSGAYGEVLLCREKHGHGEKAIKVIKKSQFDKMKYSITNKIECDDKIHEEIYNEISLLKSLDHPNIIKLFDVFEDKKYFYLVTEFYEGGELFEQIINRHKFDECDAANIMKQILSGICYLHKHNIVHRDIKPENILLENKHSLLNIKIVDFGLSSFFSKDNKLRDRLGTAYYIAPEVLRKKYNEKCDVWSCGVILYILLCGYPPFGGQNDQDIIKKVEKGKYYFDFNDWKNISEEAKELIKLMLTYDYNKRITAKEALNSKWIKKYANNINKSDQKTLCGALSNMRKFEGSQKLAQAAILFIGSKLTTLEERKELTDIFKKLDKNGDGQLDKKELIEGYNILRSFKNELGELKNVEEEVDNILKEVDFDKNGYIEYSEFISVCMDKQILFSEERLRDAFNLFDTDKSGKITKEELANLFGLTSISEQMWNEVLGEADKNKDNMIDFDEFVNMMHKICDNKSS
L-lactate dehydrogenase (Plasmodium falciparum (isolate CDC / Honduras)), sequence (Q27743 whole entry, looked up): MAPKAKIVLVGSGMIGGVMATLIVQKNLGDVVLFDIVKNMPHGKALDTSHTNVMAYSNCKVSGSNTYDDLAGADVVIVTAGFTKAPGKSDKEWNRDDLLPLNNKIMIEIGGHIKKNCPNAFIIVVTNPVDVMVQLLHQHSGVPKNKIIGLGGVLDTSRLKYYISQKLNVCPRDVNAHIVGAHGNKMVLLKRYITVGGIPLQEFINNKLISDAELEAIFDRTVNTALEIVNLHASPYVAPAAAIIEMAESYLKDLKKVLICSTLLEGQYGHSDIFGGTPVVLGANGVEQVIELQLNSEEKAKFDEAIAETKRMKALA
Plasmodium falciparum protein kinase 6 (PK6, PF3D7_1337100), sequence (Q8IDW1 1-305): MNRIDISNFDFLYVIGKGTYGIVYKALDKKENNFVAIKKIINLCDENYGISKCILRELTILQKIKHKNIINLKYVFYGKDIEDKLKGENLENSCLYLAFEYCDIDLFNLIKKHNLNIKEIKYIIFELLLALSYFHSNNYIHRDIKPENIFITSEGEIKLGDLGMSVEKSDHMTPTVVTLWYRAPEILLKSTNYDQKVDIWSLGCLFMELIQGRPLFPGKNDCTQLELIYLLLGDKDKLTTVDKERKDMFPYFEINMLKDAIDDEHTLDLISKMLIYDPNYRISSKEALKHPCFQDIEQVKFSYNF

As a reminder, the inhibition is the change of the read-out against control, counted positive when it falls. Take `CCN1CCN(CCCNc2c3ccc(Cl)cc3nc3ccc(OC)cc23)CC1`: the growth inhibition in assay [1] is 100% (active); in assay [4] it was 97% (active). In addition, the results for the inhibition in assay [2] and in assay [3] were 34% and -5%, respectively. Also, the result in assay [5], in assay [6], in assay [7] and in assay [8] was inactive.
Consider `COc1cc(NC(=O)N2CCOC(CCN3CCC(c4ccccc4)CC3)(c3ccc(Cl)c(Cl)c3)C2)cc(OC)c1` (centres undefined), for which the growth inhibition in assay [1] is 73% (active); in assay [4], 93% (active). The inhibition in assay [2] is 12%; in assay [3], 0%. In addition, the result in assay [5], in assay [6], in assay [7] and in assay [8] was inactive.
Take `N#Cc1ccnc(-c2ccc(CNC3CCN(CC4Cn5c(=O)ccc6ccc(F)c4c65)CC3)cc2)c1` (centres undefined): the growth inhibition was 41% in assay [1] and 88% (active) in assay [4]. Besides, the inhibition is 24% in assay [2] and 2% in assay [3]. The outcome in assay [5], in assay [6], in assay [7] and in assay [8] was inactive.
For the molecule `C[C@H](Cc1ccc(OCCCCCCCOc2ccc(C[C@@H](C)NC[C@H](O)c3cccc(Cl)c3)cc2)cc1)NC[C@H](O)c1cccc(Cl)c1`, the results for the growth inhibition in assay [1] and in assay [4] were 97% (active) and 99% (active), respectively. The inhibition is 99% (active) in assay [2] and -6% in assay [3]. The result in assay [5], in assay [6], in assay [7] and in assay [8] was inactive.
On to `CCS(=O)(=O)N1CCN(c2nc(-c3ccccc3)nc(COC)c2Cc2ccccc2F)CC1`, for which the growth inhibition in assay [1] is 34%; in assay [4], 82% (active). The results for the inhibition in assay [2] and in assay [3] were -2% and 0%, respectively. Moreover, the result in assay [5], in assay [6], in assay [7] and in assay [8] was inactive.
In the case of `Oc1ccc(Nc2nc(N3CCCC3)c3ccccc3n2)cc1`, the growth inhibition was 100% (active) in assay [1] and 102% (active) in assay [4]. Also, the inhibition in assay [2] was 10%; in assay [3], -6%. For the same molecule, the outcome in assay [5], in assay [6], in assay [7] and in assay [8] was inactive.
`O=C(Nc1cccc(-c2csc(-c3nc4ccccc4[nH]3)c2)c1)c1ccoc1`: the figures for the growth inhibition in assay [1] and in assay [4] were 67% (active) and 96% (active), respectively. The inhibition was 36% in assay [2] and 1% in assay [3]. For the same molecule, the outcome in assay [5], in assay [6], in assay [7] and in assay [8] was inactive.
With `Cc1cccc2[nH]c(-c3cccc(-c4ccc(NC(=O)CC5NC(=O)c6ccccc65)cc4)c3)nc12` (centres undefined), the growth inhibition in assay [1] was 67% (active); in assay [4] it was 100% (active). Further, the results for the inhibition in assay [2] and in assay [3] were 30% and -7%, respectively. Further, the result in assay [5], in assay [6], in assay [7] and in assay [8] was inactive.
For the molecule `O=C(Nc1cccc(C(F)(F)F)c1)c1cc([N+](=O)[O-])cc2cn[nH]c12`, the growth inhibition in assay [1] is 69% (active); in assay [4] it was 101% (active). The inhibition in assay [2] was 60% (active); in assay [3] it was 3%. Moreover, the result in assay [5], in assay [6], in assay [7] and in assay [8] was inactive.
Consider `Cc1ccc(F)c(CN2CCC(N3CC(c4ccccc4)(c4ccccc4)OC3=O)CC2)c1Cl`, for which the growth inhibition in assay [1] was 89% (active); in assay [4] it was 95% (active). Besides, the inhibition was 11% in assay [2] and -4% in assay [3]. The outcome in assay [5], in assay [6], in assay [7] and in assay [8] was inactive.
Take `CCN(CC)CCN(Cc1ccc(-c2ccc(C(F)(F)F)cc2)cc1)C(=O)Cn1c(CCc2cccc(F)c2F)nc(=O)c2cc(F)ccc21`: the growth inhibition in assay [1] is 45%; in assay [4], 98% (active). Also, the inhibition in assay [2] was 15%; in assay [3], 0%. Besides, the outcome in assay [5], in assay [6], in assay [7] and in assay [8] was inactive.
For the molecule `O=c1[nH]c2ccc(Nc3nccc(NCCc4ccccc4)n3)cc2[nH]1`, the growth inhibition was 6% in assay [1] and 101% (active) in assay [4]. The results for the inhibition in assay [2] and in assay [3] were -1% and 3%, respectively. Moreover, the result in assay [5], in assay [6], in assay [7] and in assay [8] was inactive.
For `COc1ccc2c(=O)c3ccc(OC)cc3[nH]c2c1`, the growth inhibition in assay [1] was 75% (active); in assay [4], 93% (active). Also, the results for the inhibition in assay [2] and in assay [3] were 12% and 1%, respectively. Moreover, the outcome in assay [5], in assay [6], in assay [7] and in assay [8] was inactive.
Take `COc1ccc(-c2cncc3ccc(C(=O)NCCCn4ccnc4)nc23)cc1`: the growth inhibition was 99% (active) in assay [1] and 95% (active) in assay [4]. In addition, the figures for the inhibition in assay [2] and in assay [3] were 28% and -3%, respectively. Also, the outcome in assay [5], in assay [6], in assay [7] and in assay [8] was inactive.
On to `Fc1ccc(CNc2ccc3ncc(-c4cccnc4)n3n2)cc1`, for which the growth inhibition in assay [1] was 7%; in assay [4], 87% (active). The figures for the inhibition in assay [2] and in assay [3] were 7% and -2%, respectively. For the same molecule, the outcome in assay [5], in assay [6], in assay [7] and in assay [8] was inactive.
In the case of `Nc1cc(-c2cc3c(OCc4ccccc4)cccc3[nH]2)ccn1`, the growth inhibition was 15% in assay [1] and 85% (active) in assay [4]. Moreover, the inhibition was 23% in assay [2] and 4% in assay [3]. The outcome in assay [5], in assay [6], in assay [7] and in assay [8] was inactive.
Consider `CC(Cc1ccc(OCCCCOc2ccccc2)cc1)NCCc1ccc(Oc2ccccc2)cc1` (centres undefined), for which the growth inhibition was 95% (active) in assay [1] and 89% (active) in assay [4]. Further, the inhibition in assay [2] is 99% (active); in assay [3], 5%. In addition, the result in assay [5], in assay [6], in assay [7] and in assay [8] was inactive.
On to `CN(C)c1ccc(CN2CCC(NC(=O)c3ccc(-c4ccccc4Cl)s3)CC2)cc1`, for which the growth inhibition in assay [1] is 27%; in assay [4] it was 82% (active). In addition, the inhibition was 35% in assay [2] and -1% in assay [3]. Further, the result in assay [5], in assay [6], in assay [7] and in assay [8] was inactive.
